We go through 13 compounds from PubChem BioAssay.

A short description of assay [1]: anti-His antibody binders, primary screen, artefact control for SMM control protein annotation, biochemical, small-molecule microarray, 635 nm fluorescence (AID 1128).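 Also: score merges feature fluorescence with signal-to-noise for each printed compound spot.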 The following applies: anti-His Alexa647 antibody binding, higher = more signal.
Assay [2] has as its system Human papillomavirus type 1a E7 protein (residues 1-88). The assay can be described thus: HPV1a E7 small-molecule binders, primary screen, biochemical, small-molecule microarray, residues 1-88, 635 nm (AID 1129). The following applies: small-molecule microarray binding, fluorescence 635 nm; higher = more signal.
Assay [3] addresses Focal adhesion kinase 1 (Homo sapiens) (UniProt Q05397). In words: small-molecule microarray binders of FAK, primary screen, biochemical, 635/667 nm fluorescence, BSA, DTT (AID 1130).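 Also: composite of spot emission at 667 nm and signal to noise over triplicate slides.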 The following applies: PTK2 binding, 635 nm fluorescence, higher = more signal.
Assay [4] has as its system Fibrinogen (Alexa647-labelled). The assay can be described thus: fibrinogen binders on compound microarrays, profiling panel, artefact control for SMM control-protein annotation, biochemical, small-molecule microarray, 635/667 nm fluorescence (AID 1131).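 Also: z-score merges 667 nm fluorescence with per-spot signal-to-noise over triplicate slides.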 The following applies: fibrinogen-A647 binding fluorescence, higher = more signal.
For assay [5], the target named is Follistatin (Homo sapiens) (UniProt P19883). In words: follistatin binders on small-molecule microarrays, primary screen, biochemical, small-molecule microarray, 635/667 nm fluorescence (AID 1132). The following applies: FST binding, 635 nm fluorescence, higher = more signal.
Sequence of Follistatin (Homo sapiens) (P19883 whole entry, looked up): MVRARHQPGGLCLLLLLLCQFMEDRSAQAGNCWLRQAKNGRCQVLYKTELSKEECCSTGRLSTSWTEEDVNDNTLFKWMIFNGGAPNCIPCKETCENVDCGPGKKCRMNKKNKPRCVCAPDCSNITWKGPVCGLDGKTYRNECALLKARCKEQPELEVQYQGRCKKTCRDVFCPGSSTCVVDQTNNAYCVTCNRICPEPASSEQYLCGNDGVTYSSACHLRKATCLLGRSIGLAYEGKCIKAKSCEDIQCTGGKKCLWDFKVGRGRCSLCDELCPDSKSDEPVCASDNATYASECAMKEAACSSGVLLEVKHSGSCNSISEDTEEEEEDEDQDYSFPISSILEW
The target in assay [6] is Fibroblast growth factor 2 (Homo sapiens) (UniProt P09038). The assay can be described thus: FGF2 binders on small-molecule microarrays, primary screen, biochemical, small-molecule microarray, 635/667 nm fluorescence (AID 1133). The following applies: small-molecule microarray binding, FGF2, fluorescence 635/667; higher = more signal.
Sequence of Fibroblast growth factor 2 (Homo sapiens) (P09038 whole entry, looked up): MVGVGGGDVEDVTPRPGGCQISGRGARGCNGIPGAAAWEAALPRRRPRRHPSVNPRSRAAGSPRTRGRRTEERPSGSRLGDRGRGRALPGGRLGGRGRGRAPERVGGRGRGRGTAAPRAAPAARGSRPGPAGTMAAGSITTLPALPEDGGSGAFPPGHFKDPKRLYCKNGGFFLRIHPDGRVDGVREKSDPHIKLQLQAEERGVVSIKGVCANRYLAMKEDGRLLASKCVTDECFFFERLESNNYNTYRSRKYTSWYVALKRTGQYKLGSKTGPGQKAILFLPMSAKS
Assay [7] in a line: mitochondrial membrane potential change in A549 cells, profiling panel, cell-based, JC-1 fluorescence, basal, 24 h, 100 nL (AID 1138).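 Also: A549 lung adenocarcinoma cells under basal conditions with no added stimulus; test concentration not given here.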 The following applies: higher = more signal.
Assay [8] concerns Lefty1. In words: Lefty1 binders on small-molecule microarrays, primary screen, biochemical, small-molecule microarray, 635/667 nm fluorescence (AID 1139). The following applies: small-molecule microarray binding, fluorescence 635/667; higher = more signal.
For assay [9], the system named is wheat germ agglutinin (Triticum aestivum), Alexa647-labelled. The assay can be described thus: wheat germ agglutinin binders on compound microarrays, profiling panel, artefact control for SMM control-protein annotation, biochemical, small-molecule microarray, 635/667 nm fluorescence (AID 1140).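 Also: score merges 667 nm feature emission with signal to noise over triplicate slides.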 The following applies: WGA-A647 binding, 635 nm fluorescence, higher = more signal.

Assay [10] deals with Luciferin 4-monooxygenase (Photinus pyralis) (UniProt P08659). In words: firefly luciferase enzyme inhibitors, primary screen, biochemical, luminescence, purified enzyme, 2006 set (AID 1141).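 Also: cell-free assay with purified firefly luciferase at 100 ng per well in PBS; test concentration not given here.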 The following applies: SteadyGlo luminescence, 30 min, higher = more signal, called active from +8 up or from −8 down.
Sequence of Luciferin 4-monooxygenase (Photinus pyralis) (P08659 whole entry, looked up): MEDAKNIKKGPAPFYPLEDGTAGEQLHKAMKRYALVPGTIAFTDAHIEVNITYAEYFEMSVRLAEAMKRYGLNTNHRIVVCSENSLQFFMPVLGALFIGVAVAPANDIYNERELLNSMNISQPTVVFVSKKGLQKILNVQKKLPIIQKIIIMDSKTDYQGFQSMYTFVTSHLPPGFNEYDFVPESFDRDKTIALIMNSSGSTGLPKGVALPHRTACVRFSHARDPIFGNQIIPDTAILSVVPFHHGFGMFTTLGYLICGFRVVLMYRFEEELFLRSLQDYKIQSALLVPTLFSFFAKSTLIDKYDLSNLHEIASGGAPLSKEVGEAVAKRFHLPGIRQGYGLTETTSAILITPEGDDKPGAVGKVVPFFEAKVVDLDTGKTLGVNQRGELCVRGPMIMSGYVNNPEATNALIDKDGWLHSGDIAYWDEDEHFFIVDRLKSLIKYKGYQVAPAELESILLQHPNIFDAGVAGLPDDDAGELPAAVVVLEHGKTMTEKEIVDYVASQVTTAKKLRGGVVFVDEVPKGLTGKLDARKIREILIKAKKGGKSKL

Structures are written as SMILES. Active and inactive are the calls of the source.

Sequence of Focal adhesion kinase 1 (Homo sapiens) (Q05397 whole entry, looked up): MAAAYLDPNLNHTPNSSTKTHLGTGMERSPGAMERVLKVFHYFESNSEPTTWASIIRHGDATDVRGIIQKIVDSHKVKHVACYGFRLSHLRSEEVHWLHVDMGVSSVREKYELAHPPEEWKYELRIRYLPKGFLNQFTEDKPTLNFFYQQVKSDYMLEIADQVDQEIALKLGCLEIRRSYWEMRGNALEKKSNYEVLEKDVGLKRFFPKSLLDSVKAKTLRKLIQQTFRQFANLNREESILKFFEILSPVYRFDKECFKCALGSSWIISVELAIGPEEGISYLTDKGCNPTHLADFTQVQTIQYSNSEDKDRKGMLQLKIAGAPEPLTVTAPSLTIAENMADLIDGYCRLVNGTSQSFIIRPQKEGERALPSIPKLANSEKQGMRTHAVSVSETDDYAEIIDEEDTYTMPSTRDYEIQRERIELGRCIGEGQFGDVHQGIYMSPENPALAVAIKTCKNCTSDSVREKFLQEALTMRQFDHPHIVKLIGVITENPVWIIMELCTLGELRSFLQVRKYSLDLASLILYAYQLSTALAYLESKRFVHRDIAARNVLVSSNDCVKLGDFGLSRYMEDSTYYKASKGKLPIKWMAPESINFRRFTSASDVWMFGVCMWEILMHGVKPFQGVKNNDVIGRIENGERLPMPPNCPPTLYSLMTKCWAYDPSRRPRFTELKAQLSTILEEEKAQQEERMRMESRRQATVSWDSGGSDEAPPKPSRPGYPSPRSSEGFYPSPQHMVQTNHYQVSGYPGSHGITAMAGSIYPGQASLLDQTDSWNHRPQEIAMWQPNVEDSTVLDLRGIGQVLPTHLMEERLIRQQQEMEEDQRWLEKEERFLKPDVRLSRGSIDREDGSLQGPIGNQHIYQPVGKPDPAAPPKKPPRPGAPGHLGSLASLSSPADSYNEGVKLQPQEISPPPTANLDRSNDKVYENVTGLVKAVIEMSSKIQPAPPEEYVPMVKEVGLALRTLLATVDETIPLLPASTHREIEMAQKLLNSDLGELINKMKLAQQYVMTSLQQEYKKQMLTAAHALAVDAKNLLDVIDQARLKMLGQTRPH

Turning to `CCCCCN1CC=CC23O[C@@H]4/C=C\CCCOC(=O)C4[C@H]2C(=O)N(CCO)[C@@H]3C1=O` (stereo not given in full), the composite z-score in assay [1] is 2.49; in assay [2], 0.87; in [3], 1.15; in assay [4], -0.728; in assay [5], -0.274; in [6] it was -0.0388. Also, the figures for the composite z-score in assay [8] and in assay [9] were 0.126 and 0.759, respectively. Moreover, the z-score in [7] was -0.953; in [10] it was -2.06 (inactive).
`COc1cc(CO)cc(I)c1O[C@H]1C=C(C(=O)NCCO)C[C@@H](N(CCN2CCOCC2)C(=O)C2CCCO2)[C@@H]1O` (stereo not given in full): the composite z-score is 0.0704 in assay [1]; 0.413 in assay [2]; 0.192 in [3]; -0.0246 in [4]; 0.132 in assay [5]; 0.144 in assay [6]. In addition, the composite z-score in assay [8] was 0.159; in assay [9], -0.139. For the same compound, the z-score in assay [7] is 1.48; in assay [10] it was -0.91 (inactive).
With `COC(=O)[C@@]1(Cc2ccccc2)[C@H]2c3cc(C(=O)N(C)C)n(Cc4nc5ccccc5[nH]4)c3C[C@H]2CN1C(=O)c1ccccc1`, the composite z-score in assay [1] was 1.85; in assay [2], 1.24; in assay [3], 0.872; in assay [4] it was 1.03; in assay [5], 0.804; in assay [6] it was -0.378. For the same compound, the composite z-score is -0.414 in assay [8] and 0.779 in [9]. For the same compound, the z-score in [7] was 0.157; in [10], -1.77 (inactive).
On to `CCOC(=O)C1=CC[C@@H](c2ccccc2)N(S(=O)(=O)c2ccc(C)cc2)[C@@H]1C#N`, for which the composite z-score in assay [1] was 2.09; in assay [2], 1.15; in [3] it was 0.165; in assay [4], 0.317; in assay [5], 0.351; in [6] it was -0.501. For the same compound, the composite z-score in assay [8] is -0.0273; in [9], 0.72. In addition, the z-score is 0.215 in assay [7] and -0.323 (inactive) in assay [10].
Regarding `[N-]=[N+]=NCc1ccccc1[C@H]1OC(c2ccc(OCCCO)cc2)=N[C@@]1(Cc1ccccc1N=[N+]=[N-])C(N)=O`, the composite z-score in assay [1] was 1.03; in assay [2] it was 1.14; in [3], 0.579; in [4], 1.01; in assay [5], 1.21; in assay [6], 0.27. Moreover, the composite z-score in assay [8] was determined as 0.174; in [9], 1.21. Moreover, the values for the z-score in assay [7] and in assay [10] were 0.145 and -3.23 (inactive), respectively.
Consider `COCCOC(=O)N1C(=O)[C@@]2(c3cc(C#CCC(C(=O)OC)C(=O)OC)ccc31)[C@H](C(N)=O)[C@H]1C(=O)O[C@H](c3ccccc3)[C@H](c3ccccc3)N1[C@@H]2c1ccccc1OCCO`, for which the composite z-score worked out at 0.737 in assay [1]; 1.09 in [2]; 0.225 in [3]; 0.927 in assay [4]; 1.32 in [5]; 1.57 in assay [6]. Further, the composite z-score in [8] was determined as 1.26; in assay [9], 0.556. In addition, the z-score in [7] is -0.116; in assay [10], -0.617 (inactive).
Consider `Cc1ccc(S[C@]2(C(=O)NCCN3CCOCC3)CC(=O)N(C(C)C)[C@@H]2c2ccc(CO)cc2I)cc1`, for which the composite z-score in [1] is -1.03; in assay [2], -0.636; in [3], 0.218; in assay [4], -1.09; in [5], -0.453; in [6] it was -0.706. Besides, the composite z-score in assay [8] was -0.816; in assay [9], -0.581. The z-score in assay [7] was 1.94; in assay [10], -1.3 (inactive).
Regarding `COc1ccc([Si](C)(C)[C@@H]2[C@@H](CC(=O)N3CCC[C@H]3CO)O[C@]3(C(=O)N(Cc4cccc(N5C(=O)c6cccc7cccc5c67)c4)c4ccccc43)[C@H]2C)cc1`, the composite z-score was found to be 1.2 in assay [1]; 1.03 in assay [2]; 0.948 in assay [3]; 0.584 in [4]; 1.16 in [5]; 1.43 in assay [6]. The composite z-score in assay [8] came out at 0.839; in assay [9] it was 1.21. The z-score in assay [7] is -0.0137; in assay [10] it was -0.0921 (inactive).
As to `CC(C)C[C@@H]1NC(=O)[C@@H]2C[C@H](C(=O)NCCCCCCNC(=O)CS)[C@H](c3ccc(O)cc3)N2C1=O`, the composite z-score in assay [1] worked out at 2.1; in [2], 1.28; in assay [3] it was 0.116; in assay [4], 0.913; in assay [5], 1.46; in [6] it was 1.62. Moreover, the composite z-score was 1.41 in assay [8] and 0.907 in [9]. Further, the z-score is -1.16 in [7] and -0.677 (inactive) in assay [10].
Regarding `O=C1C[C@@](C(=O)NCC(F)(F)F)(c2ccc([N+](=O)[O-])cc2)[C@@H](c2ccc(CO)cc2I)N1CC12CC3CC(CC(C3)C1)C2`, the composite z-score in assay [1] was 1.31; in assay [2], 0.722; in assay [3], -0.0231; in assay [4] it was 0.93; in [5], 0.994; in assay [6], 1.34. Also, the composite z-score in [8] came to 1.22; in assay [9] it was 0.249. For the same compound, the figures for the z-score in [7] and in assay [10] were 1.73 and -0.251 (inactive), respectively.
As to `C=C(CC1([C@@H](NP(=O)(c2ccccc2)c2ccccc2)[C@H]2C[C@@H]2CCCC)CC1)c1cccc(OC)c1`, the composite z-score in [1] is 1.18; in assay [2], 0.811; in assay [3] it was 0.751; in assay [4], 0.269; in [5], 0.43; in assay [6], -0.7. The figures for the composite z-score in [8] and in assay [9] were -0.739 and 0.344, respectively. In addition, the z-score in assay [7] is 0.959; in assay [10], 2.59 (inactive).
With `CCOC(=O)C[C@H]1[C@H](OC(=O)c2cc3ccccc3oc2=O)[C@@H](NC(=O)c2ccc(-c3ccccc3)cc2)c2cc(OCCCO)ccc2N1C(=O)Cc1ccc(OC)cc1`, the composite z-score in assay [1] was found to be 0.396; in assay [2] it was 1.19; in assay [3], 0.414; in assay [4], 0.522; in [5], 0.679; in assay [6], 1.41. For the same compound, the composite z-score is 0.907 in assay [8] and 0.266 in assay [9]. For the same compound, the values for the z-score in assay [7] and in assay [10] were -0.424 and 0.853 (inactive), respectively.
With `COc1ccc(CCNC(=O)[C@@]2(C)c3ccccc3C(=O)N(Cc3ccc(OC(F)(F)F)cc3)[C@H]2c2ccc(CO)cc2)cc1`, the composite z-score is -0.0781 in assay [1]; 1.21 in [2]; 1.13 in assay [3]; 0.576 in assay [4]; 1.3 in [5]; 1.76 in assay [6]. In addition, the composite z-score came to 0.268 in [8] and 0.375 in [9]. The z-score is 0.791 in assay [7] and -0.629 (inactive) in [10].
